The AC50 is the concentration at which the activity in the assay is half-maximal.

Results filed as inconclusive are left out. Some compounds were tested as several samples or in several runs, with calls that do not always agree. Activity calls are given as the source filed them. Rule for the calls, unless noted: active = hit-call score of the fitted dose curve at least 0.9, where 1 is the maximum; inconclusive = response in the unintended direction; inactive = score below 0.9.

Assay [1] is described as follows: ArunA_CellTiter_hNC: Viability Assessment in the ArunA Biomedical's Oris Neural Crest (hNC) Cell Migration Assay (AID 2283752). As for the experimental part:
ArunA_CellTiter_hNC is a cell-based, single-readout assay that uses human H9-derived embryonic neural crest stem cells (hNC). Measurements were taken 72 hours after chemical dosing in a 96-well plate.ArunA_CellTiter_hNC is an assay component measured from the ArunA_CellTiter_hNC assay. It is designed to make measurements of viability, a form of viability reporter, as detected with fluorescence intensity signals by HCS Fluorescent Imaging technology. Data from the assay component ArunA_CellTiter_hNC was analyzed at the endpoint, ArunA_CellTiter_hNC, in the positive analysis fitting direction relative to DMSO as the negative control and baseline of activity. Using a type of viability reporter, loss-of-signal activity can be used to understand viability. To generalize the intended target to other relatable targets, this assay endpoint is annotated to the cell cycle intended target family, where the subfamily is cytotoxicity.
To assess the hNP and hNC migration and cell titer endpoints, 60,000 cells per well were plated onto Matrigel in basal growth medium with LIF and bFGF in a 96-well plate format. Plates were incubated for 16 h at 37C followed by a 72 h exposure to chemical in the test medium. For the migration endpoints, cells were seeded and incubated in presence of 'seeding stoppers' to prevent cell migration and growth into the detection zone. At the beginning of chemical exposure, stoppers were removed, and growth medium was replaced with test medium. In the case of the stopper control wells, stoppers remained in place following replacement of growth medium with test medium. […] Cell viability in the detection zone was quantitated using a Flexstation3 microplate reader (ex494 nm/em 517 nm). Corresponding cell titer endpoints were assessed for the hNP and hNC cells using the Promega CellTiter Aqueous One Solution Cell Proliferation Assay (Cat no. G3581; CellTiter 96). Finally, to gain insight into the mechanisms by which cells migrate into the detection zone, Ki-67 expression was quantified for 10 additional chemicals in the hNP and hNC systems. […]

Assay [2] can be described thus: CEETOX_H295R_MTT_cell_viability: Viability Assessment in the CeeTox HT-H295R MTT Assay (AID 2283718; active = hit-call score of the fitted dose curve at least 0.9, where 1 is the maximum; inactive = score below 0.9;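 for AC50: curve fitted both ways so AC50 may mark viability loss or gain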). The method in brief:
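MTT reduction (0.5 mg/ml, 4 h at 37 C; absorbance at 570 and 650 nm) gave viability as background-corrected percent change versus controls. H295R cells had 48 h forskolin (10 uM) prestimulation, then 48 h chemical exposure at 0.1% DMSO.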

The nature of assay [3]: Tanguay_ZF_120hpf_ActivityScore_legacy: (Legacy) Oregon State University Tanguay Lab 120 Hour Post-fertilization zebrafish Assay Score for Activity (AID 2283742).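 For AC50: dechorionated Tropical 5D wild-type zebrafish embryos held singly per well; static exposure from 6 hpf until 120 hpf at 28 °C.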 The method in brief: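 Embryos are staged, enzymatically dechorionated at 4 hpf, placed individually at 6 hpf, then held in test chemical (0.64% DMSO) at 28C until 120 hpf. Mortality and malformations are scored by brightfield, with non-mortality endpoints skipped for dead embryos.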

Assay [4] is described as follows: ArunA_CellTiter_hNP: Viability Assessment in the ArunA Biomedical's Oris Neural Crest (hNC) Cell Migration Assay (AID 2283753). The method in brief:
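H9-derived hNP1 neuroprogenitors, 60,000/well on Matrigel, cultured 16 h, then 72 h chemical exposure in test medium. Cell titer via CellTiter Aqueous One; positive-direction fit vs DMSO.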

Assay [5] is described as follows: ArunA_Migration_hNP: ArunA Biomedical's Oris Neuroprogenitor (hNP) Cell Migration Assay (AID 2283754). The method in brief:
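Human H9-derived hNP1 neuroprogenitors on Matrigel with LIF/bFGF, plated around seeding stoppers for 16 h at 37C; stoppers removed at start of 72 h chemical exposure. Calcein-AM staining, fluorescence 494/517 nm in detection zone; loss-of-signal vs DMSO; cytochalasin D control.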

The nature of assay [6]: ArunA_Migration_hNC: ArunA Biomedical's Oris Neural Crest (hNC) Cell Migration Assay (AID 2283755). The method in brief:
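Human H9-derived neural crest stem cells, 60,000/well on Matrigel, 16 h at 37C, then 72 h chemical exposure after seeding-stopper removal. Migration into detection zone read as calcein-AM fluorescence (ex494/em517), relative to DMSO.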

Assay [7] is described as follows: ArunA_NOG_NucleusCount: ArunA Biomedical's Neurite Outgrowth (NOG) Assay for Nucleus Count (AID 2283756). The method in brief: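 Human H9-derived differentiated neurons were exposed for 48 h right after seeding. Hoechst-stained nuclei gated by size and intensity were counted by automated high-content imaging as viable neurons. Loss of signal vs DMSO.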
Assay [8] deals with Thyroperoxidase (TPO), gene 445522. As to the kind of experiment: CCTE_Simmons_GUA_TPO: CCTE's Guaiacol Assay for Thyroperoxidase (TPO) Inhibition, Simmons Lab (AID 2283750). The method in brief:
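Porcine thyroid microsomes (25 ug) in 200mM potassium phosphate, preincubated 30 s at 37C with compound (8 concentrations, 5 nM–87.5 uM) and 35mM guaiacol; 1mM H2O2 starts reaction. Absorbance change at 450nm over first 80 s; loss of signal versus DMSO, three replicates.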

Turning to `Nc1nc(Cl)nc2c1ncn2[C@H]1C[C@H](O)[C@@H](CO)O1`, in assay [1], the AC50 is 0.354 µM (active) and the molecule was classed as inactive.

With `Cc1ccc(-c2cc(C(F)(F)F)nn2-c2ccc(S(N)(=O)=O)cc2)cc1`, the AC50 in assay [1] is 70.4 µM (active).

`Oc1ccc(O)cc1`: the outcome in assay [2] was inactive. Further, in assay [3], the AC50 is 2.69 µM (active).

Regarding `CC(N)=O`, the result in assay [3] was inactive.

As for `CC1(C)C(=O)NC(=O)N1CO`, the molecule was called inactive in assay [3].

With `CC(=O)O`, the result in assay [3] was inactive.

Take `C/C=C/c1ccc(OC)cc1`: the outcome in assay [3] was inactive.

As to `Oc1ccccc1O`, the outcome in assay [2] and in assay [3] was inactive.

In the case of `C/C=C/C=C/C(=O)O`, the molecule was called inactive in assay [3].

On to `Cc1c(C)c2c(c(C)c1O)CCC(C)(COc1ccc(CC3SC(=O)NC3=O)cc1)O2` (stereo not drawn), for which the AC50 in assay [2] was 0.0321 µM (active). For the same molecule, the molecule was called inactive in assay [3].

Take `CCCCOC(=O)CCCCC(=O)OCCCC`: the molecule was called inactive in assay [3].

`CCCCC(CC)CO` (stereo not drawn): the molecule was classed as inactive in assay [3].

As to `O=C(NS(=O)(=O)/C=C/c1cccs1)c1ccc(F)cc1Br`, the call in assay [3] was inactive.

Turning to `CC(=O)OC1CC(C)OC(C)O1` (stereo not drawn), the result in assay [3] was inactive.

On to `Cn1cnc2c1c(=O)[nH]c(=O)n2C`, for which the result in assay [3] was inactive.

In the case of `CC1=C(C)S(=O)(=O)CCS1(=O)=O`, the outcome in assay [2] and in assay [3] was inactive.

As for `CCCC(=O)O`, the result in assay [3] was inactive.

As for `O=C(N[C@@H](c1ccccc1)[C@@H]1CCCCN1)c1cccc(C(F)(F)F)c1Cl`, the half-maximal activity concentration (AC50) in assay [3] was 53.2 µM (active).

Regarding `O=C(O)CC(O)(CC(=O)O)C(=O)O`, in assay [3], the molecule was called inactive.

Regarding `CCCCc1nc2cccnc2n1Cc1ccc(-c2ccccc2-c2nnn[nH]2)cc1`, the outcome in assay [2] and in assay [3] was inactive.

With `CC(=O)O[C@]1(C(C)=O)CC[C@H]2[C@@H]3C=C(Cl)C4=CC(=O)[C@@H]5C[C@@H]5[C@]4(C)[C@H]3CC[C@@]21C`, the molecule was called inactive in assay [2] and in assay [3].

Regarding `CC(=O)OCC(COC(C)=O)OC(C)=O`, in assay [3], the molecule was classed as inactive.

As for `COC(=O)CCC(=O)OC`, in assay [3], the molecule was classed as inactive.

On to `S=c1[nH]c2ccccc2s1`, for which the outcome in assay [2] was inactive.

For the molecule `O=C1c2c(O)cccc2Cc2cccc(O)c21`, the molecule was called inactive in assay [2] and in assay [3].

As to `COc1ccc(C(=O)Nc2nc3ccccc3c(NCc3ccccc3)c2C#N)cc1`, the AC50 in assay [2] was 0.909 µM (active). Further, in assay [3], the outcome was inactive.

For `CC(C)(O)c1ccc(CNC(=O)c2cccnc2Oc2ccc(F)cc2)cc1`, the result in assay [2] and in assay [3] was inactive.

For `CCCCC(CC)COC(=O)CCCCCCCC(=O)OCC(CC)CCCC` (stereo not drawn), the outcome in assay [3] was inactive.

Take `CCOCCOCCO`: the result in assay [3] was inactive.

As to `CN(C)C(=O)NC1(c2ccccc2)CCN(CCC[C@]2(c3ccc(Cl)c(Cl)c3)CCCN(C(=O)c3ccccc3)C2)CC1`, the outcome in assay [2] and in assay [3] was inactive.

`C=CCc1ccc(OC)c(OC)c1`: in assay [2], the AC50 is 0.102 µM (active). Moreover, the molecule was called inactive in assay [3].

With `CCCCCCCC(=O)OC`, the call in assay [3] was inactive.

`CS(=O)(=O)c1ccc([C@@H](C[C@H]2CCC(=O)C2)C(=O)Nc2cnccn2)cc1Cl`: the molecule was called inactive in assay [3].

Regarding `OCC(O)CO`, the outcome in assay [3] was inactive.

`CC(C)COC(=O)CCCCC(=O)OCC(C)C`: the molecule was classed as inactive in assay [3].

For the molecule `Cc1cc(SC2=C(O)C[C@@](CCc3ccc(N)cc3)(C(C)C)OC2=O)c(C(C)(C)C)cc1CO`, the molecule was classed as inactive in assay [3].

In the case of `CO[C@@H]1COCC[C@@H]1N[C@@H]1CC[C@@](C(=O)N2CCc3ncc(C(F)(F)F)cc3C2)(C(C)C)C1`, the result in assay [3] was inactive.

As for `COc1ccc(OC(F)(F)F)cc1CN[C@H]1CCCN[C@H]1c1ccccc1`, the AC50 in assay [3] was 17.9 µM (active).

`Cc1occc(=O)c1O`: in assay [3], the result was inactive.

With `CC(C)c1cccc(C(C)C)c1`, in assay [3], the molecule was called inactive.

For the molecule `C#CC(O)C(CC)CCCC` (stereo not drawn), the call in assay [3] was inactive.

`CC(C)c1cccc(C(C)C)c1NC(=O)NS(=O)(=O)c1cc(C(C)(C)O)co1`: the result in assay [3] was inactive.

For the molecule `NC=O`, the outcome in assay [3] was inactive.

Regarding `O=[Si]=O`, the outcome in assay [3] was inactive.

As to `c1ccc2occc2c1`, the molecule was called inactive in assay [3].

As for `O=C1O[C@H]([C@H](O)CO)C(O)=C1O`, the result in assay [3] was inactive.

As to `CC(C)(C)c1ccccc1`, in assay [3], the half-maximal activity concentration (AC50) was 24.6 µM (active).

Consider `OCC(CO)n1cnc(-c2ccc(F)cc2)c1-c1ccnc(Oc2ccccc2)n1`, for which the molecule was called inactive in assay [3].

Take `O=C(O)c1[nH]n(-c2ccc(S(=O)(=O)O)cc2)c(=O)c1N=Nc1ccc(S(=O)(=O)O)cc1`: the molecule was called inactive in assay [3].

For `CSc1ccc(Oc2ccc(S(N)(=O)=O)cc2CN(C)C)cc1C`, the concentration at half-maximal activity (AC50) in assay [3] was 22.8 µM (active).

Take `NCCOCCOCCN`: in assay [3], the outcome was inactive.

As for `COC(=O)CCCC(=O)OC`, in assay [3], the call was inactive.

On to `CCCCCCC(C=O)=Cc1ccccc1`, for which the molecule was classed as inactive in assay [3].

For the molecule `CN(C)CCCN(C)CCCN(C)C`, in assay [3], the outcome was inactive.

Turning to `COC(=O)[C@H]1[C@H]2C[C@@H]3c4[nH]c5cc(OC)ccc5c4CCN3C[C@H]2C[C@@H](OC(=O)c2cc(OC)c(OC)c(OC)c2)[C@@H]1OC`, the call in assay [3], in assay [5] and in assay [7] was inactive. Moreover, the half-maximal activity concentration (AC50) in assay [4] is 81.8 µM (active); in assay [6], 50 µM (active).

As for `O=C1CCCCC1`, in assay [3], the call was inactive.

For the molecule `CCCCCCCCCCCCCCOS(=O)(=O)O`, the AC50 in assay [3] is 32.8 µM (active).

As for `NC1CCCCC1`, the molecule was called inactive in assay [3].

Turning to `CN(C)C(=O)NC1(c2ccccc2)CCN(CC[C@@]2(c3ccc(F)c(F)c3)CN(C(=O)c3ccccc3)CCO2)CC1`, in assay [3], the molecule was classed as inactive.

With `C=CCCCCCCCCCCCC`, in assay [3], the call was inactive.

For `CC(C)NCC(O)c1ccc(O)c(O)c1` (stereo not drawn), in assay [3], the molecule was called inactive. In addition, the concentration at half-maximal activity (AC50) in assay [8] was 7.79 µM (active).

Source of the values: PubChem BioAssay (EPA / NIEHS).
